Structures can show the parent of a compound that is named as a salt. ± gives the standard deviation of the averaged measurements.
The compounds below were run on Listeria monocytogenes 10403S (assay: growth inhibition relative to ceftriaxone-alone control; higher = stronger potentiation of ceftriaxone growth inhibition). Conditions: 10 µM; ceftriaxone 1 ug/ml; 12 h.
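Also: End-point A600 read in BHI broth at 37 °C with 2% DMSO, inhibition computed as (1 − OD with compound plus ceftriaxone ÷ OD with ceftriaxone only) × 100.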

| SMILES | growth inhibition |
| --- | --- |
| O=C1NC(=O)C(c2cccc(Cl)c2)=C1Nc1ccc(Cl)c(C(=O)O)c1 | 9.83 ± 0.41% |
| COc1cc2ncn(-c3cc(OCc4ccccc4C(F)(F)F)c(C(C)=O)s3)c2cc1OC | 11.2 ± 1.6% |
| NS(=O)(=O)c1cccc(Nc2cc(-c3ccc(F)cc3)n[nH]2)c1 | -5.13 ± 10% |
| Fc1ccc(-c2ncn(C3CCNCC3)c2-c2ccnc(Oc3ccc(F)c(F)c3)n2)cc1 | 10.7 ± 16% |
| CCn1c(-c2nonc2N)nc2cnc(Oc3cccc(NC(=O)c4ccc(OCCN5CCOCC5)cc4)c3)cc21 | 0.09 ± 1.7% |
| COc1cccc2cc(-c3nc([C@H]4CC[C@H](C(=O)O)CC4)n4ncnc(N)c34)[nH]c12 | 16.8 ± 14% |
| NS(=O)(=O)c1ccc(-c2ccc3c(NC(=O)C4CC4)n[nH]c3c2)cc1 | -10.8 ± 16% |
| CCn1c(-c2nonc2N)nc2c(C#CC(C)(C)O)nc(CN3CCCC3)cc21 | 4.95 ± 5.7% |
| CCn1c(-c2nonc2N)nc2cnc(Oc3cccc(NC(=O)c4ccc(N(C)C)cc4)c3)cc21 | -5.93 ± 1.5% |
| O=C(NCCCNc1nc(Nc2cccc(NC(=O)N3CCCC3)c2)ncc1I)c1cccs1 | -19.4 ± 21% |
| COc1cc(C=NNc2ncnc3c2cnn3-c2ccccc2)ccc1O | 3.9 ± 5.4% |
| CN1CC[C@H](c2c(O)cc(O)c3c(=O)cc(-c4ccccc4Cl)oc23)[C@H](O)C1 [Flavopiridol HCl] | 10.3 ± 6.8% |
| [O-][S+]1CCN(Cc2ccc(-c3ccc4ncnc(Nc5ccc(OCc6ccccc6)c(Cl)c5)c4c3)o2)CC1 | 2.22 ± 6.4% |
| OCCn1cc(-c2ccc3c(c2)CC/C3=N\O)c(-c2ccncc2)n1 | 83 ± 8.8% |
| CNC(=O)c1cc(Oc2ccc(NC(=O)Nc3ccc(Cl)c(C(F)(F)F)c3)cc2)ccn1 [Sorafenib (Nexavar)] | 98.7 ± 1.8% |
| CCn1c(-c2nonc2N)nc2cncc(C(=O)N3CC[C@H](N)C3)c21 | 7.57 ± 2.1% |
| CCOc1ccn(-c2ccc(F)cc2)c(=O)c1C(=O)Nc1ccc(Oc2ccnc(N)c2Cl)c(F)c1 | 23.6 ± 24% |
| CN(C)C(=O)O[C@H]1CN[C@H](C#Cc2cc3ncnc(Nc4ccc(OCc5cccc(F)c5)c(Cl)c4)c3s2)C1 | -7.88 ± 10% |
| Cc1ccc(NC(=O)c2ccc(CN3CCN(C)CC3)cc2)cc1Nc1nc(-c2cccnc2)cs1 [Masitinib (AB1010)] | 36.7 ± 26% |

| SMILES | growth inhibition |
| --- | --- |
| O=C(NC1CCNCC1)c1n[nH]cc1NC(=O)c1c(Cl)cccc1Cl | 13.4 ± 5.9% |
| CC(C)(C)c1cc(/C=C(\C#N)C(N)=S)cc(C(C)(C)C)c1O [Tyrphostin AG 879 (AG 879)] | 72.8 ± 30% |
| c1ccc2c(-c3cnn4cc(-c5ccc(N6CCNCC6)cc5)cnc34)ccnc2c1 | 24.6 ± 12% |
| CN(C)Cc1cccc(N/C(=C2\C(=O)Nc3cc(C(N)=O)ccc32)c2ccccc2)c1 | 8.63 ± 3.3% |
| NS(=O)(=O)c1ccc(NC=C2C(=O)Nc3ccc4ncsc4c32)cc1 | -8.58 ± 4.7% |
| CNC(=O)c1cccc(-c2ccc3c(N4CCOC[C@@H]4C)nc(N4CCOC[C@@H]4C)nc3n2)c1 | 1.51 ± 0.18% |
| COc1cccc(-n2cnc3c(N/N=C/c4ccncc4)ncnc32)c1 | -10.6 ± 15% |
| COc1cccc(-n2ncc3c(N/N=C/c4ccc(C)cc4)ncnc32)c1 | -9.19 ± 0.67% |
| O=C(O[C@H]1CN[C@H](C#Cc2cc3ncnc(Nc4ccc(Cc5ccccc5)cc4)c3s2)C1)N1CCOCC1 | -6.43 ± 10% |
| CCc1ccc(Oc2nccc(-c3c(-c4ccc(F)cc4)ncn3C3CCNCC3)n2)cc1 | 1.75 ± 23% |
| CNC(=O)c1ccccc1Sc1ccc2c(/C=C/c3ccccn3)n[nH]c2c1 [Axitinib] | -11.8 ± 14% |
| FC(F)(F)c1ccc(Nc2nc3ccc(Oc4ccnc(-c5ncc(C(F)(F)F)[nH]5)c4)cc3[nH]2)cc1 [Raf265 Derivative] | 49.3 ± 21% |
| CC[C@H](CO)Nc1nc(NCc2ccccc2)c2ncn(C(C)C)c2n1 [Roscovitine (Seliciclib, CYC202)] | 22.9 ± 22% |
| NC(=O)c1cc(-c2ccc(F)cc2)cc(-c2ccncc2)c1N | -1.35 ± 1.1% |
| Nc1nc(Nc2ccc(S(N)(=O)=O)cc2)nn1C(=O)c1c(F)cccc1F | 27.6 ± 6.5% |
| O=C(Nc1n[nH]c2cc(-c3ccccc3)ccc12)C1CC1 | 4.09 ± 0.32% |
| CCn1c(-c2nonc2N)nc2c(N3CCCC3)nccc21 | 18.7 ± 38% |
| CN1CCN(c2cccc(Nc3nc4c(-c5ccc(S(C)(=O)=O)cc5)cccn4n3)c2)CC1 | 69 ± 27% |
| Fc1ccc(-c2nn3ccccc3c2-c2ccncc2)cc1 | 20.7 ± 8.6% |

From the supplement of paper PMC5641865, “A screen for kinase inhibitors identifies antimicrobial imidazopyridine aminofurazans as specific inhibitors of the Listeria monocytogenes PASTA kinase PrkA” (The Journal of Biological Chemistry, 2017)
